Only some compounds are listed: those with a hit (about 1.5% of all), similar ones and a draw of the others.
STK33 inh: inhibitors of human STK33 kinase | AID 2661 | 320,000 compounds, 0.073% hits | inhibition, % at 10 µM | purified STK33, MBP phosphorylation, ADP-Glo luminescence | Q9BYT3;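 active means inhibition at or above 25%, using the most active replicate where run in duplicate; inactive means inhibition below 25%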
PP1 counter: blocks human PP1-alpha phosphatase, a PP5 counter-screen. P62136. purified PP1alpha, OMFP fluorescence. inhibition, % at 6.7 µM. 320,000 compounds, 0.9% hits. AID 2235;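 active means inhibition above the mean inhibition of all tested compounds plus 3 SD, computed separately for each screening campaign, cut at about 15% in these data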
HIF act: HIF pathway transcriptional activation | 300,000 compounds, 0.32% hits | activation, % at 7.5 µM (by protocol) | U2OS HRE-luciferase reporter, luminescence; normalized: DMSO 0%, desferrioxamine 100% | AID 1910;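 active means mean activation of at least 10% of the iron chelator positive control signal, with at least half of replicates also reaching 10%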
Dyrk1A ADPGlo: blocks rat Dyrk1A kinase activity; inhibition, % at 12.5 µM; Q63470; ADP-Glo luminescence, NFATc1 peptide; 310,000 compounds, 0.43% hits; in the data active means inhibition above about 50%;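 further: plate controls were vehicle with enzyme for no effect and no enzyme for full effect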
PP5 primary: inhibitors of human protein phosphatase 5 (PP5) | purified PP5c, OMFP substrate fluorescence | inhibition, % at 6.7 µM | 320,000 compounds, 0.18% hits | AID 1987;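 active means inhibition above the campaign's mean inhibition across all tested compounds plus 3 SD, cut at about 9.5% in these data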;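 further: 0% = DMSO only and 100% = 100 µM cantharidin control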
Target sequence (P53041 whole entry, looked up): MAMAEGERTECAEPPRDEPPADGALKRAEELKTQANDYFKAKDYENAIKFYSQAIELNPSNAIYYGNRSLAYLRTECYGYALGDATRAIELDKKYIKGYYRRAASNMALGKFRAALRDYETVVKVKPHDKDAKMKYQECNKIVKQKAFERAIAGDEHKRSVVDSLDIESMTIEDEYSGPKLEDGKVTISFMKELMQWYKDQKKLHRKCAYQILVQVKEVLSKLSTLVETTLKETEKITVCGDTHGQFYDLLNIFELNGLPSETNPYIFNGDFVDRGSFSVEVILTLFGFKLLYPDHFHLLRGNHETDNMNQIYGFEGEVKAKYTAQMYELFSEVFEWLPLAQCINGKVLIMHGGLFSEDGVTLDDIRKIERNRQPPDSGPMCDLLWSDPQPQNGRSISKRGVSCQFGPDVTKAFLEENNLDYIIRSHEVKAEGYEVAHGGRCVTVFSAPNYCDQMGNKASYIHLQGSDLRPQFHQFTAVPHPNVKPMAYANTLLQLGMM
Dyrk1A artifact: interferes with ADP-Glo luciferase readout without Dyrk1A | shares compounds with Dyrk1A ADPGlo | ADP-Glo luciferase artifact assay, no Dyrk1A, luminescence | AC50, µM (series often up to 12 µM), for inactives: at the top dose activity change, negative = inhibition | 1,300 tested, under 10 active | AID 588348;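 active means fitted half-maximal dose AC50 no more than ten times the top valid tested dose, with luminescence dropping as dose rises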
An asterisk follows results filed as active; . = not tested or not shown.

SMILES | STK33 inh | PP1 counter | HIF act | Dyrk1A ADPGlo | PP5 primary | Dyrk1A artifact
O=C(O)c1cc2ccccc2c2cc(Br)ccc12 | -2 | -2 | 0 | 69* | -3 | 8%
COc1cccc(NC(=O)Nc2ccc3c(c2)N(C)C(=O)CS3)c1 | 0 | -2 | 2 | 50* | 5 | 8%
COc1cc(-c2oc3cc(O)cc(O)c3c(=O)c2O[C@@H]2O[C@H](COC3O[C@@H](C)[C@H](O)[C@@H](O)[C@H]3O)[C@@H](O)[C@H](O)[C@H]2O)ccc1O (stereo partly drawn) | 1 | . | . | 71* | . | 7%
Nc1nc(N)nc(-c2ccc(Cl)cc2)n1 | 2 | 1 | 3 | 62* | 0 | 7%
O=C1c2ccccc2-c2onc3ccc(N4CCCC4)c1c23 | . | . | -2 | 77* | . | 9%
Cc1cc([N+](=O)[O-])ccc1NCc1cccc2ccccc12 | -2 | 3 | . | 1 | 1 | .
N#Cc1ccsc1NC(=O)COC(=O)c1cc2ccccc2cc1O | -3 | 2 | 3 | 1 | -1 | .
Oc1ccc(/C=N/n2c(-c3ccccc3)n[nH]c2=S)cc1 | 34* | -4 | -13 | 55* | 4 | 9%
O=C(Nc1cccc(-c2cn3cccnc3n2)c1)c1ccc(Br)o1 | 32* | 9 | 0 | 51* | 2 | 10%
CC1Cc2cc(/C=C3/SC(=S)NC3=O)ccc2O1 (stereo not drawn) | 6 | 7 | 1 | 84* | 0 | 9%
C/C(=N/NC(=O)c1ccc(Br)s1)c1cccnc1 | 4 | . | 0 | 51* | . | 7%
O=C(CCCN1C(=O)c2cccc3cccc(c23)C1=O)Nc1ccon1 | 0 | -6 | 0 | 6 | 0 | .
Oc1ccc2ccccc2c1N=Nc1ccccc1F | 4 | -2 | 1 | -2 | -1 | .
Cc1cccc(C(=O)OCC(=O)N2CCCCCC2)c1 | -2 | -2 | . | -3 | -1 | .
COC(=O)c1cc(NS(=O)(=O)c2ccc(N3CCOCC3)c(N)c2)cc(C(=O)OC)c1 | -2 | -2 | 0 | -3 | 2 | .
N#C/C(=C/c1ccc(O)cc1)C(=O)NCc1ccc(Cl)cc1 | -1 | -3 | -8 | 3 | 2 | .
O=C(O)c1[nH]c2ccc([N+](=O)[O-])cc2c1-c1ccccc1 | 3 | 3 | 1 | 53* | -1 | 9%
C=CCn1c(SCC(=O)Nc2cc(C)on2)nc2sc3c(c2c1=O)CCCC3 | -1 | -2 | . | 0 | 0 | .
COc1ccc2[nH]c(C(=O)N/N=C/c3ccc(OC)c(O)c3)cc2c1 | 0 | 2 | 2 | 63* | 0 | 9%
CC(=O)Nc1ccc(NC(=O)CSc2nnnn2-c2ccc(F)cc2)cc1 | 5 | 1 | -21 | -5 | -1 | .
Oc1ccc(-c2csc(-c3cccnc3)n2)cc1O | 4 | -3 | 3 | 51* | 2 | 7%
O=C(/C=C/c1ccccc1)NNC(=O)C1CC1 | 0 | 2 | 0 | 3 | -1 | .
CCOC(=O)c1cn(Cc2ccccc2)c2cc(C)nn2c1=O | 8 | 2 | -1 | -1 | 1 | .
Cc1[nH]nc2c1C(c1ccoc1)C(C#N)=C(N)O2 (stereo not drawn) | 0 | -2 | 0 | -5 | 0 | .
N#C/C(=C/c1ccc(O)c([N+](=O)[O-])c1)C(=O)Nc1ccccc1 | 6 | -5 | 1 | 81* | 4 | 9%
SMILES | STK33 inh | PP1 counter | HIF act | Dyrk1A ADPGlo | PP5 primary | Dyrk1A artifact
CC(OC(=O)C1CC1)C(=O)Nc1cc(Cl)cc(Cl)c1 (stereo not drawn) | 0 | . | . | 2 | . | .
Nc1cc2c(cc1[N+](=O)[O-])-c1ccccc1C2=NO | . | . | . | 80* | . | 7%
O=C(Nc1ccc(Cl)c(Cl)c1)OCc1cnc(Cl)s1 | . | 4 | 0 | 59* | 4 | 7%
Oc1cccc(/C=C/c2ccc3cccc(O)c3n2)c1 | 2 | 14 | 1 | -2 | 2 | .
CC(=O)NC(c1ccco1)c1ccc2cccnc2c1O (stereo not drawn) | -1 | 0 | 9 | 4 | -1 | .
O=C(O)COc1ccc(/C=C/c2ccc3cccc([N+](=O)[O-])c3n2)cc1 | . | 3 | 2 | 66* | 2 | 9%
CCC(=O)Oc1ccc2c(c1)O/C(=C\c1ccco1)C2=O | -2 | -3 | 0 | 18 | -3 | .
COc1cc2c(C#N)c(N3CCN(C)CC3)nc(N)c2c(N)n1 | 1 | -2 | 1 | 6 | 8 | .
Cc1cc(N2CCC(C)CC2)nc2cccc(O)c12 | 3 | 2 | 1 | 51* | 6 | 9%
O=c1cc[nH]c2ccc(Cl)cc12 | 0 | 0 | -2 | 50* | 0 | 8%
C[N+](C)(CCOc1ccccc1)Cc1ccccc1 | . | . | . | 69* | . | 11%
COc1ccc2c(c1)CCc1c-2n[nH]c1C(=O)O | 3 | -2 | . | 59* | 5 | 14%
CN(C(=O)COC(=O)/C=C/c1ccc(S(=O)(=O)N2CCc3ccccc32)cc1)C1CCS(=O)(=O)C1 (stereo not drawn) | 0 | -4 | 0 | 4 | 1 | .
COc1ccc(OCCCC(=O)OCC(=O)NNC(=O)c2ccc([N+](=O)[O-])cc2)cc1 | . | -2 | 0 | 9 | 0 | .
O=c1c(O)c(-c2ccc(O)c(O)c2)oc2cc(O)ccc12 | . | . | . | 88* | . | 9%
CC(CC(=O)Nc1nnc(C(C)(C)C)s1)c1ccccc1 (stereo not drawn) | 0 | 0 | -1 | 3 | 3 | .
CC(=O)c1cccc(NC(=O)C(C)OC(=O)C2=NNC(=O)CC2)c1 (stereo not drawn) | -1 | . | . | -2 | . | .
CC(=O)C1=C(O)C(=O)N(c2cc(C(C)(C)C)on2)C1c1ccc(C(C)C)cc1 (stereo not drawn) | 7 | 8 | 0 | -4 | 2 | .
N=C(N)N=Nc1c(O)[nH]c2ccc(Br)cc12 | -1 | 2 | 0 | 63* | -1 | 8%
COc1cc2c(cc1OC)C(c1ccc(C)cc1)NC(=O)C2 (stereo not drawn) | -3 | . | -1 | 6 | . | .

Assay outcomes: PubChem BioAssay, several laboratories
